CYP2C19 inh – inhibitors of human CYP2C19 | P33261 | CYP2C19 Supersomes, luciferin-H EGE luminescence, 30 min | inhibition, % at 5 µM | 21% of 96,000 active | AID 778;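 active = CYP2C19 inhibition above a set limit at 5 µM in the primary screen, cut at about 50% in these data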
CYP2C9 inh – blocks human cytochrome P450 2C9 | inhibition, % at 5 µM | CYP2C9 Supersomes, luciferin-H conversion, luminescence | 20% of 96,000 active | P11712;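 active = blocking of liver enzyme CYP2C9 beyond about 50% at 5 µM, limit read from the data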
Target sequence (P11712 whole entry, looked up): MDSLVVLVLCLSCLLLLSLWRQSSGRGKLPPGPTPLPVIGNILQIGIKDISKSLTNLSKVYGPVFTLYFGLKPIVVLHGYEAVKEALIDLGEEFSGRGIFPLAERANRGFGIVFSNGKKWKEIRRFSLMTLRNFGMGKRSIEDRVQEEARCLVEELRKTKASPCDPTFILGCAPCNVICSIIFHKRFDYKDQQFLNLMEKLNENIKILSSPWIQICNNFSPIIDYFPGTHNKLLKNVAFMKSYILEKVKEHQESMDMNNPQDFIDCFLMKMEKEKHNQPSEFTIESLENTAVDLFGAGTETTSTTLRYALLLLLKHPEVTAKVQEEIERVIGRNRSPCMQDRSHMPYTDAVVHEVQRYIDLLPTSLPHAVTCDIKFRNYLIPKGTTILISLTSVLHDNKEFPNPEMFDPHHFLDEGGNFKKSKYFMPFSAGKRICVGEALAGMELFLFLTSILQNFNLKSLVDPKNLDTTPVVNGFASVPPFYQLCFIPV
CYP2C19 act – activators of human cytochrome P450 2C19; 96,000 tested, under 10 active; P33261; activation factor at 5 µM; AID 1025; recombinant CYP2C19, luciferin-H EGE luminescence; stronger effect = higher value; 0 = fully inhibited enzyme, 1 = untreated enzyme;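 active = activation factor of at least 2 at 5 µM in the primary screen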
CYP2C9 act – increases human cytochrome P450 2C9 activity. P11712. recombinant CYP2C9, luciferin-H conversion, luminescence; stronger effect = higher value; factor 1 = untreated enzyme, 0 = blocked. activation factor at 5 µM. 1.4% of 96,000 active. AID 1024;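 active = activation factor of 2 or more for CYP2C9 at a 5 µM dose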
Measles CPE – protection of cells from measles virus; Measles virus-infected cells, CPE protection, absorbance; 1.5% of 140,000 active; AID 841; protection (pct of control), % at 4 µM; in the data active = protection mostly above about 24%, no sharp cut-off; inactive = mostly below about 26%
Large screens that a line does not name were inactive. Compounds with a hit are over-represented: about 22% of the library has one in this group of screens.

CN(Cc1ccccc1)C(=O)CN(C1CCCCC1)S(C)(=O)=O	none
O=C(NCCc1ccc(Cl)cc1)c1cnc2n(c1=O)CCS2	CYP2C19 inh 55 (no result: Measles CPE)
COC(=O)c1cc(COC(=O)c2ccc(OC)c(S(=O)(=O)N3CCCC3)c2)oc1C	CYP2C19 inh 98, CYP2C9 inh 97
CCN(CC)c1ccc(/C=C(/C#N)c2nc3ccc(C)cc3[nH]2)c(OC(C)C)c1	CYP2C19 inh 60, CYP2C9 inh 72
CCOC(=O)C1=C(CS(=O)(=O)c2ccccc2)NC(=O)NC1c1ccccc1OCC (stereo not drawn)	none
O=C(CSc1nnc(-c2ccccc2)o1)N1CCc2ccccc2C1	none
COC(=O)C1=CN(C(C)C)C=C(C(=O)OC)C1c1cc2c(cc1Br)OCO2	CYP2C19 inh 60
COc1cccc(C(=O)N2c3ccccc3Sc3ccccc32)c1	none (no result: CYP2C19 inh, CYP2C9 inh, CYP2C19 act, CYP2C9 act)
Cc1ccc(CSc2nnc(-c3ccccc3N)c(=O)[nH]2)cc1	CYP2C9 inh 92
COC(=O)CN(C)C1CC(=O)N(c2ccc(Cl)cc2)C1=O (stereo not drawn)	none
Cc1ccc(SCC(=O)NCc2ccco2)cc1	none (no result: CYP2C19 inh, CYP2C9 inh, CYP2C19 act, CYP2C9 act)
CC(C)COP(=O)(c1ccc(N(C)C)cc1)C(O)c1ccccc1F (stereo not drawn)	none
O=C(OCCCN1C(=O)c2ccccc2C1=O)c1ccco1	CYP2C19 inh 54.4, CYP2C9 inh 61.6
CN(C)c1nc2c(c(=O)n(C)c(=O)n2C)n1Cc1ccccc1	none
O=C(NCc1ccc(Cl)cc1)c1cccnc1	CYP2C19 inh 65.9
Cc1oc(-c2ccc(Cl)cc2)nc1CN1CCC(C(=O)N2CCN(Cc3ccccc3)CC2)CC1	none
CCOc1cc([C@H]2[C@@H]3CCCC[C@]3(O)CCN2CC(=O)NCc2ccco2)ccc1O	CYP2C19 inh 56.1, CYP2C9 inh 54.1
COc1ccc2nc(SCC(=O)Nc3c(C)cccc3C)[nH]c2c1	CYP2C19 inh 52, CYP2C9 inh 84
Fc1ccc(Br)cc1C1C=C(c2cccnc2)Nc2ncnn21 (stereo not drawn)	CYP2C19 inh 88, CYP2C9 inh 54
CNC(=O)Nc1cccc(NC(=O)NC)n1	none
N#CC12CCCCC1CC1CCCCC1(C#N)N2Cc1cccnc1 (stereo not drawn)	Measles CPE 113
Cn1cc(CC(=O)Nc2cccc(C#N)c2)c2ccccc21	CYP2C9 act 3.1
O=C(c1ccco1)N1CCN=C1SCc1c(F)cccc1Cl	none
C=C(C)c1cccc(C(C)(C)NC(=O)N(Cc2ccccc2)Cc2ccco2)c1	CYP2C9 inh 72
CCOc1ccc(C2CC(=O)NC(SCC(=O)OC)=C2C#N)cc1 (stereo not drawn)	CYP2C9 inh 69
Cc1[nH]c2ccccc2c1C1(O)C(=O)N(Cc2ccc3c(c2)OCO3)c2ccccc21 (stereo not drawn)	CYP2C19 inh 83, CYP2C9 inh 73
COC(=O)c1c(C)nc2c(c(SC)nn2-c2ccccc2)c1N	none
CCN1CCN(C(c2ccccc2OC)c2nnnn2C2CCCCC2)CC1 (stereo not drawn)	none
CCCCOCC(O)Cn1c(C)nc2ccccc21 (stereo not drawn)	none
CCn1ncc(CNC(=O)CCCSc2nc(-c3ccco3)cc(C(F)(F)F)n2)c1C	none (no result: CYP2C19 inh, CYP2C9 inh, CYP2C19 act, CYP2C9 act)
Cc1ccc2[nH]c(=O)c(CN(Cc3ccco3)C(=O)c3cccs3)cc2c1	none (no result: CYP2C19 inh, CYP2C9 inh, CYP2C19 act, CYP2C9 act)
O=C(NC1CCCC1)C1CCCN(S(=O)(=O)c2cccc3cccnc23)C1 (stereo not drawn)	CYP2C9 act 2.6
CC(C)(C)OC(=O)N1CCC[C@H]1c1nnc(SCc2ccc(Cl)cc2Cl)o1	none
CC1=NN(C(=O)c2csc(C)c2)C(O)(C(F)(F)F)C1 (stereo not drawn)	none
CCN(CC)S(=O)(=O)c1ccc(Cl)c(NC(=O)COC(=O)/C=C/c2cc(OC)c(OC)c(OC)c2)c1	none (no result: CYP2C19 inh, CYP2C9 inh, CYP2C19 act, CYP2C9 act)
COC(=O)c1ccc(CSc2nnc(N)s2)cc1	CYP2C19 inh 74
O=C(Cc1coc2ccc3ccccc3c12)N1CCN(c2ncccn2)CC1	CYP2C19 inh 61, CYP2C9 inh 55
Cc1ccccc1C(=O)c1cccn1CC(=O)O	none
CC(C)(C)C(=O)Nc1cccc(C(=O)c2cccc(NC(=O)C(C)(C)C)c2)c1	CYP2C19 inh 55
CCCCC1C2=C(CC(C)(C)CC2=O)OC2=C1C(=O)CC(C)(C)C2	none (no result: CYP2C19 inh, CYP2C9 inh, CYP2C19 act, CYP2C9 act)
CCN(CC)c1ccc(-c2nnc(SCC(=O)Nc3ccccc3C#N)n2-c2ccccc2)cc1	CYP2C19 inh 51.8, CYP2C9 inh 74.1
COc1ccccc1-c1cc(C(=O)NCc2cccs2)no1	CYP2C9 act 2.3
O=C(NCc1ccccc1)N(Cc1nc2ccccc2c(=O)[nH]1)C1CCCC1	CYP2C9 inh 53
CCNC(=S)N/N=C/c1ccco1	none
CCCCN1C2=NCCCN2c2cc(C)c(C)cc21	none
Cc1cc(C)c(S(=O)(=O)N(CC(=O)N2CCOCC2)C2CCCCC2)c(C)c1	CYP2C9 inh 75.0
CCOC(=O)Nc1cc(=O)c2ccccc2o1	none
Cc1cccc(OCC(=O)Nc2ccc(N3CCN(C(=O)c4ccco4)CC3)cc2)c1	CYP2C19 inh 66
Cc1ccc(C(=O)C2C(=O)c3ccccc3C2=O)cc1	CYP2C9 inh 77
O=C1Cc2ccccc2C(=O)N1CCc1ccccc1	CYP2C19 inh 51.8
Cc1cc2c(C)cc(=O)oc2c2c1NCCC2	CYP2C9 act 3.1
COc1ccc(-c2nnc(SCc3cc(C)cc(C)c3)o2)cc1	none
CCC/C(=N\NC(=O)c1cccc(C)c1)c1ccccc1	none (no result: CYP2C19 inh, CYP2C9 inh, CYP2C19 act, CYP2C9 act)
COC(=O)c1ccccc1NC(=O)C1CCCC1	CYP2C19 inh 57
C(=N\n1cnnc1)/c1cccc2ccccc12	none
COc1ccc(C(=O)Nc2nc(N)n(-c3ccccc3)n2)cc1	none (no result: CYP2C19 inh, CYP2C9 inh, CYP2C19 act, CYP2C9 act)
CCC(C)NC(=O)Nc1ccc2c(c1)N(C)C(=O)c1ccccc1S2 (stereo not drawn)	CYP2C19 inh 70, CYP2C9 inh 97
COc1cccc2c(=O)n(CC(=O)Nc3ccc(F)cc3)ccc12	none
CCOC(=O)C(Cc1ccc(NC(=O)/C(=C/c2ccccc2)NC(=O)c2ccccc2)cc1)N1C(=O)c2ccccc2C1=O (stereo not drawn)	CYP2C19 inh 52, CYP2C9 inh 91
N#Cc1nc(COc2ccccc2F)oc1NCCc1ccccc1	CYP2C19 inh 88, CYP2C9 inh 88
Cc1ccnc(NS(=O)(=O)c2ccc(NC(=O)C3CCCCC3C(=O)O)cc2)n1 (stereo not drawn)	none
O=C(Nc1ccc(Oc2ccccc2)cc1)C1CCCN(c2ncccn2)C1 (stereo not drawn)	none
O=c1ccc(/C=C/c2ccccc2)nn1Cc1ccccc1	CYP2C9 inh 64
CC(=O)c1ncnn1CC(=O)c1ccc(Cl)cc1Cl	CYP2C19 inh 61
O=C(Nc1nnc(C2CC2)s1)c1cc2c(s1)CCCCCC2	none
c1ccc2c(c1)ncn2Cc1nnc2sc(-c3ccncc3)nn12	CYP2C19 inh 78.5
Cn1c(=O)[nH]c(=O)c2c1nc(CN1CCN(c3cccc(Cl)c3)CC1)n2CCc1ccccc1	none
Nc1cc(C2CCCC2)nn1-c1ccccc1	CYP2C19 inh 92
Cc1ccnn1CC(=O)N/N=C/c1ccc2c(c1)OCO2	none (no result: CYP2C19 inh, CYP2C9 inh, CYP2C19 act, CYP2C9 act)
CCC(CC)c1nc(C#N)c(NCc2ccccc2)o1	none (no result: CYP2C19 inh, CYP2C9 inh, CYP2C19 act, CYP2C9 act)
Cc1ccc(S(=O)(=O)NCCOc2nc(N3CCOCC3)nc(N3CCOCC3)n2)cc1	Measles CPE 63
COCC(C)n1c(SCC(=O)NC(=O)Nc2ccc3c(c2)OCCO3)nc2ccccc2c1=O (stereo not drawn)	CYP2C19 inh 52.1, CYP2C9 inh 78.0
CCC1=NN(C(=O)C(=O)NCCc2ccccc2)C(O)(C(F)(F)F)C1 (stereo not drawn)	none
CCOC(=O)c1c(C)c(C(=O)Nc2ccccc2)c(C)n1CC	none
CC1(c2ccc3c(c2)OCO3)NC(=O)N(CC(=O)Nc2ccc(N3CCOCC3)cc2)C1=O (stereo not drawn)	CYP2C9 inh 59
CC(OC(=O)c1cccs1)C(=O)NCc1ccc2c(c1)OCO2 (stereo not drawn)	CYP2C9 inh 67
CCc1cccc(NC(=O)CCSCCC(=O)Nc2cccc(CC)c2)c1	CYP2C9 inh 62

High-throughput results deposited in PubChem by several laboratories.
